# Most compounds without a hit are left out; they make up all but 31% or so of the library.
# CYP2C9 inh = blockers of cytochrome P450 2C9 activity – biochemical, luminescence, ADME assay, primary screen; P11712; CYP2C9 Supersomes, luciferin-H conversion; inhibition, % at 5 µM; actives 20% (n = 96,000);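 active = blocking of liver enzyme CYP2C9 beyond about 50% at 5 µM, limit read from the data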
# CYP2C19 inh = blockers of cytochrome P450 2C19 activity – biochemical, luminescence, ADME assay, primary screen. P33261. CYP2C19 Supersomes, luciferin-H EGE luminescence, 30 min. inhibition, % at 5 µM. actives 21% (n = 96,000). AID 778, 2007;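 active = CYP2C19 inhibition above a set limit at 5 µM in the primary screen, cut at about 50% in these data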;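 note: plate controls were negative control wells for no effect and 2.5 mM tranylcypromine positive control for full effect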
# Target sequence (P33261 whole entry, looked up): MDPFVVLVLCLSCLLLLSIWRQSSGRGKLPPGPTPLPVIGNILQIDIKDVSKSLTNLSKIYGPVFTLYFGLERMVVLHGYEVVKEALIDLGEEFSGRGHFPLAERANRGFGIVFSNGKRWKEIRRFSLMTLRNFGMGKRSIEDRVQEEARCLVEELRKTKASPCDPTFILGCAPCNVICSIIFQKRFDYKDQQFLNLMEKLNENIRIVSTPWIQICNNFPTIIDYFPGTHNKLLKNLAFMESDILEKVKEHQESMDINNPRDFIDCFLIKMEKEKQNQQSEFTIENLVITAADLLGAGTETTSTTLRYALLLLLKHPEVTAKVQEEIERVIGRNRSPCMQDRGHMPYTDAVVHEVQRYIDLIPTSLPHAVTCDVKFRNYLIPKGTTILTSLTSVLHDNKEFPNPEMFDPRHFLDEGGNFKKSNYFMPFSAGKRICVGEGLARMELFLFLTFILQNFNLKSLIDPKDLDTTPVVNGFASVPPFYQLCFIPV
# CYP2C19 activ = human CYP2C19 activators, primary screen, biochemical, luminescence; activation factor at 5 µM; AID 1025, 2008; 96,000 tested, under 10 active; recombinant CYP2C19, luciferin-H EGE luminescence; stronger effect = higher value; 0 = fully inhibited enzyme, 1 = untreated enzyme; Cytochrome P450 2C19 (Homo sapiens), P33261;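 active = activation factor of at least 2 at 5 µM in the primary screen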;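 note: 0 = wells with 2.5 mM tranylcypromine and 1 = vehicle-only wells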
# CYP2C9 activ = human CYP2C9 activators, primary screen, biochemical, luminescence. activation factor at 5 µM. Cytochrome P450 2C9 (Homo sapiens), P11712. recombinant CYP2C9, luciferin-H conversion; stronger effect = higher value; factor 1 = untreated enzyme, 0 = blocked. actives 1.4% (n = 96,000);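 active = activation factor of 2 or more for CYP2C9 at a 5 µM dose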;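 note: 0 = sulfaphenazole-blocked wells and 1 = vehicle-only wells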
# An asterisk follows results filed as active.
SMILES,CYP2C9 inh,CYP2C19 inh,CYP2C19 activ,CYP2C9 activ
CCCC(=O)Nc1cccc(NC(=O)c2ccc3c(c2)OCCO3)c1,36,59*,0.4,0.6
CCOc1ccccc1-c1nc(-c2cc3ccccc3nc2OC)no1,0,6,0.9,1
CCOC(=O)c1ccc(Nc2ncnc3ccc(C)cc23)cc1,-5,19,0.8,1.1
O=C(Nc1cccnc1)c1ccc2snnc2c1,-9,8,0.9,1.1
N#CC1=C(N)n2c(s/c(=C\c3ccco3)c2=O)=C(C#N)C1c1ccco1 (stereo not given),51*,5,0.9,0.5
CC(C(=O)Nc1ccc2c(c1)OCO2)N(c1ccc(Cl)cc1)S(C)(=O)=O (stereo not given),93*,98*,0,0.1
O=C(Nc1nonc1NC(=O)C1CCCCC1)C1CCCCC1,27,14,0.9,0.7
Cc1cc2cc(C(c3nnnn3CC3CCCO3)N3CCCc4ccccc43)c(=O)[nH]c2cc1C (stereo not given),35,16,0.8,0.7
COc1ccc(-c2cc(C(=O)Nc3cc(C)n(Cc4ccc(Cl)cc4)n3)no2)cc1OC,-1,2,1,1
COCCn1c(N2CCN(c3ccc(OC)cc3)CC2)nc2c1c(=O)n(C)c(=O)n2C,59*,-6,1.1,0.4
O=C(N1CCN(c2ccccc2)CC1)C12CC3CC(CC(C3)C1)C2,67*,81*,0.2,0.3
CCN1CCN(C(=O)c2ccc(CS(=O)(=O)Cc3ccccc3F)o2)CC1,2,11,0.9,1
COc1ccc(NC(=O)CCC2CCCC2)cc1OC,28,95*,0.1,0.7
CC(C)(C)C(=O)Nc1nc(C2CCCN2S(=O)(=O)c2ccc(Cl)cc2)cs1 (stereo not given),100*,100*,0,0
CCOc1ccc(C2=Nn3c(nnc3-c3ccco3)SC2)cc1,33,21,0.8,0.7
CCC(C)C(=O)Nc1nnc(-c2cccs2)s1 (stereo not given),19,5,0.9,0.8
CCC1Oc2ccc(C)cc2N(CC(=O)NCc2cc(OC)ccc2OC)C1=O (stereo not given),16,73*,0.3,0.8
O=C(Nc1ccccc1NC(=O)c1ccco1)c1ccco1,1,2,1,1
Cn1c(=O)[nH]c(=O)c2c1nc1n2CCCN1CCc1ccccc1,-1,27,0.7,1
O=C(CN1C(=O)c2cccc3cccc1c23)NCc1ccccn1,-176,8,0.9,2.8*
COC(=O)c1ccccc1NC(=S)NC(NC(=O)COc1ccccc1)C(Cl)(Cl)Cl (stereo not given),10,0,1,0.9
CCOC(=O)N1CCN(C(=O)CSc2nnc(Cc3ccccc3)o2)CC1,6,-6,1.1,0.9
O=C(CSCc1cnn(-c2ccccc2)c1-n1cccc1)N1CCN(Cc2ccccc2)CC1,96*,89*,0.1,0
CC(Oc1ccccc1)C(=O)Nc1cccc(F)c1 (stereo not given),24,38,0.6,0.8
COCCn1c(SCc2cccnc2)nnc1-c1c[nH]c2ccccc12,55*,75*,0.2,0.4
SMILES,CYP2C9 inh,CYP2C19 inh,CYP2C19 activ,CYP2C9 activ
Nc1ccc(S(=O)(=O)Nc2ccc(S(N)(=O)=O)cc2)cc1,15,1,1,0.8
O=C(Nc1ccccc1Cl)N1CCN(c2ccc3nnc(-c4ccccc4)n3n2)CC1,89*,69*,0.3,0.1
Cc1cc(C)nc(SCc2nc3ccccc3n2C)n1,27,43,0.6,0.7
CC(C)(C)NC(=O)c1ccc(Sc2ccccc2)c([N+](=O)[O-])c1,92*,70*,0.3,0.1
COc1ccc(NC(=S)NNC(=O)c2ccccc2OC(F)F)cc1,54*,31,0.7,0.5
CCC1S/C(=N\S(=O)(=O)c2cccs2)N(C2CCCCC2)C1=O (stereo not given),57*,79*,0.2,0.4
COc1ccc(N2CCN(C(=O)COc3ccc4ccccc4c3)CC2)cc1,-2,-3,1,1
Cc1ccc(S(=O)(=O)N(c2ccccc2)C2CCS(=O)(=O)C2)cc1 (stereo not given),-22,-12,1.1,1.2
Cc1ccc(NC(=O)C2CC(=O)N(c3ccc4c5c(cccc35)CC4)C2)cc1 (stereo not given),56*,26,0.7,0.4
Cc1ccc(-c2cc(C(=O)Nc3cnn(C(C)C)c3)no2)cc1,21,-4,1,0.8
Cc1ccc(-c2cc(C(=O)Nc3cc(C)on3)c3ccccc3n2)c(C)c1,77*,34,0.7,0.2
O=C(CSc1nc2ccccc2n1CCc1ccccc1)NC1CCS(=O)(=O)C1 (stereo not given),99*,96*,0,0
O=C(NCc1ccc2c(c1)OCO2)c1cccs1,67*,93*,0.1,0.3

# Screening data as filed in PubChem BioAssay.
